# About 21,000 targets were measured; listed, in parts, are those with the largest changes and a random draw of the rest.
# Compound: Cc1cc(ccc1-c1ccccc1)C(=O)N1CCCN(CC1)C(=O)CCl [compound 10]
# Experiment: probe-labelled cysteine peptide fold change vs DMSO (competition) (log2 fold change); higher = less target engagement (more negative = stronger competition)
# Conditions: THP-1, incubation time: 4 h
# 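Further: competitive profiling in live THP-1 cells: cysteine peptides tagged with an iodoacetamide desthiobiotin (IA-DTB) probe, intensity after compound treatment relative to DMSO-treated cells.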
# UniProt Q5T160, sequence (Q5T160 whole entry, looked up): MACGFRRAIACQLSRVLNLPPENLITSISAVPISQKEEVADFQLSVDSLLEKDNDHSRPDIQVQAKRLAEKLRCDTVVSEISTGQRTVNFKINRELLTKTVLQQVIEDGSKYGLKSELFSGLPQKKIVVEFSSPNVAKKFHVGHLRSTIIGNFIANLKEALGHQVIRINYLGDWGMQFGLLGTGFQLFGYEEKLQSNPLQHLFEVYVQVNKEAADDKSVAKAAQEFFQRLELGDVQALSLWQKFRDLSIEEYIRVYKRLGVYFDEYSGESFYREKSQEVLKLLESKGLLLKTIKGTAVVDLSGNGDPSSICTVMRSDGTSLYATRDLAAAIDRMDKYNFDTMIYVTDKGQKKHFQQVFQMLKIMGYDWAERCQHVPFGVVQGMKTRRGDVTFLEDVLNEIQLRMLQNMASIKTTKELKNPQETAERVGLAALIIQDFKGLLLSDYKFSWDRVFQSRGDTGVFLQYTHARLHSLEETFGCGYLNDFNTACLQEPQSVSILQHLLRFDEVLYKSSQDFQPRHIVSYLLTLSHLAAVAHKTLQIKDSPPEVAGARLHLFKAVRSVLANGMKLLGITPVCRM
# UniProt O14593, sequence (O14593 whole entry): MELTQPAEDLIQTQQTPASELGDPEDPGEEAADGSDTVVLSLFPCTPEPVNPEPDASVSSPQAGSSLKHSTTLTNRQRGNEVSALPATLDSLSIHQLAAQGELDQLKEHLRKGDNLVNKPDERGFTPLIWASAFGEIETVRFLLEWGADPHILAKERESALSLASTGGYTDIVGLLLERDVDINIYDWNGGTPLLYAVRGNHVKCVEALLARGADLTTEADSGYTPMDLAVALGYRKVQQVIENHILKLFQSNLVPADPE
# UniProt P05771, sequence (P05771 whole entry, looked up): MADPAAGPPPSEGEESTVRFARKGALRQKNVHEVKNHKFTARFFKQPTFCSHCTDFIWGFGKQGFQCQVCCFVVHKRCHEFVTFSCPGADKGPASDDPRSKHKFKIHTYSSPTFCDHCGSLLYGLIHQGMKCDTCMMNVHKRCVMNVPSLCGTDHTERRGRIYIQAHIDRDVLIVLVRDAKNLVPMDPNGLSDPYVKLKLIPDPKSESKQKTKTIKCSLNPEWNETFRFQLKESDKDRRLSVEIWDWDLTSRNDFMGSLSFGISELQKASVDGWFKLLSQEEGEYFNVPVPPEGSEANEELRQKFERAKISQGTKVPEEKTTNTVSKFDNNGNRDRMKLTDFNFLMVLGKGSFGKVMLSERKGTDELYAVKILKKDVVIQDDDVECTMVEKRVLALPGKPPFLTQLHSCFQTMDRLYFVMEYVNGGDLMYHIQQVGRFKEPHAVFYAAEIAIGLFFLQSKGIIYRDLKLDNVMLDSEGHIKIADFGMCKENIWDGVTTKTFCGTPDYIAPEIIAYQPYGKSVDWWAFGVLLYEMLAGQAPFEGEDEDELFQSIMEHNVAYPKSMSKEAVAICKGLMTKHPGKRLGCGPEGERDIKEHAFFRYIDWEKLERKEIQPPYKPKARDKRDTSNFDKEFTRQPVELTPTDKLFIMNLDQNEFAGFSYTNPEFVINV
# UniProt Q7Z6M1, sequence (Q7Z6M1 whole entry, looked up): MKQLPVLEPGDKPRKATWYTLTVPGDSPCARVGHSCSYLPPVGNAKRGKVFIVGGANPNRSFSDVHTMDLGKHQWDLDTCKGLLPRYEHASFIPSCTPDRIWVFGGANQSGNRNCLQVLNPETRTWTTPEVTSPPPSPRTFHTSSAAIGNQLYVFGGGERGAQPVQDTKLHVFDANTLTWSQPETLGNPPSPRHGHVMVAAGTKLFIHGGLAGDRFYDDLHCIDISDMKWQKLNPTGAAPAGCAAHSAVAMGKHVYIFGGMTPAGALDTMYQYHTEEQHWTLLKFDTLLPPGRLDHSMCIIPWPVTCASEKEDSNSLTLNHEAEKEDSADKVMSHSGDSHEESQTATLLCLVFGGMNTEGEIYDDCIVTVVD
# UniProt O14818, sequence (O14818 whole entry, looked up): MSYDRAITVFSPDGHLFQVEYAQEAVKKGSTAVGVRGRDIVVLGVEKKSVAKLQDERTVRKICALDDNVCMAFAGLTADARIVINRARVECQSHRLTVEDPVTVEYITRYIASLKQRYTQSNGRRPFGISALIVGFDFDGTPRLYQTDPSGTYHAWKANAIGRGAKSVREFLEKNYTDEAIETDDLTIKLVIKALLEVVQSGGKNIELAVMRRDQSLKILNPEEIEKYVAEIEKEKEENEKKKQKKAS
# UniProt Q99873, sequence (Q99873 whole entry, looked up): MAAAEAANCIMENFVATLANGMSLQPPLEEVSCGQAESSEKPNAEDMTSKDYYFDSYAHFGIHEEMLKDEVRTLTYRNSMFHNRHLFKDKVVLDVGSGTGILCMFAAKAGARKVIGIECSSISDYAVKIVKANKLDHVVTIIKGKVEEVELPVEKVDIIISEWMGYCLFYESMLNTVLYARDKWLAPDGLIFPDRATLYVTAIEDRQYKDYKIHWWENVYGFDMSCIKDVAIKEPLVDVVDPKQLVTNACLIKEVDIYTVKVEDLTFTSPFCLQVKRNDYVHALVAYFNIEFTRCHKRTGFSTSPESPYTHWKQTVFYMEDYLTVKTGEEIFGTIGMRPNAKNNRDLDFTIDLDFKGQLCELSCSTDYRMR
# UniProt Q92878, sequence (Q92878 whole entry, looked up): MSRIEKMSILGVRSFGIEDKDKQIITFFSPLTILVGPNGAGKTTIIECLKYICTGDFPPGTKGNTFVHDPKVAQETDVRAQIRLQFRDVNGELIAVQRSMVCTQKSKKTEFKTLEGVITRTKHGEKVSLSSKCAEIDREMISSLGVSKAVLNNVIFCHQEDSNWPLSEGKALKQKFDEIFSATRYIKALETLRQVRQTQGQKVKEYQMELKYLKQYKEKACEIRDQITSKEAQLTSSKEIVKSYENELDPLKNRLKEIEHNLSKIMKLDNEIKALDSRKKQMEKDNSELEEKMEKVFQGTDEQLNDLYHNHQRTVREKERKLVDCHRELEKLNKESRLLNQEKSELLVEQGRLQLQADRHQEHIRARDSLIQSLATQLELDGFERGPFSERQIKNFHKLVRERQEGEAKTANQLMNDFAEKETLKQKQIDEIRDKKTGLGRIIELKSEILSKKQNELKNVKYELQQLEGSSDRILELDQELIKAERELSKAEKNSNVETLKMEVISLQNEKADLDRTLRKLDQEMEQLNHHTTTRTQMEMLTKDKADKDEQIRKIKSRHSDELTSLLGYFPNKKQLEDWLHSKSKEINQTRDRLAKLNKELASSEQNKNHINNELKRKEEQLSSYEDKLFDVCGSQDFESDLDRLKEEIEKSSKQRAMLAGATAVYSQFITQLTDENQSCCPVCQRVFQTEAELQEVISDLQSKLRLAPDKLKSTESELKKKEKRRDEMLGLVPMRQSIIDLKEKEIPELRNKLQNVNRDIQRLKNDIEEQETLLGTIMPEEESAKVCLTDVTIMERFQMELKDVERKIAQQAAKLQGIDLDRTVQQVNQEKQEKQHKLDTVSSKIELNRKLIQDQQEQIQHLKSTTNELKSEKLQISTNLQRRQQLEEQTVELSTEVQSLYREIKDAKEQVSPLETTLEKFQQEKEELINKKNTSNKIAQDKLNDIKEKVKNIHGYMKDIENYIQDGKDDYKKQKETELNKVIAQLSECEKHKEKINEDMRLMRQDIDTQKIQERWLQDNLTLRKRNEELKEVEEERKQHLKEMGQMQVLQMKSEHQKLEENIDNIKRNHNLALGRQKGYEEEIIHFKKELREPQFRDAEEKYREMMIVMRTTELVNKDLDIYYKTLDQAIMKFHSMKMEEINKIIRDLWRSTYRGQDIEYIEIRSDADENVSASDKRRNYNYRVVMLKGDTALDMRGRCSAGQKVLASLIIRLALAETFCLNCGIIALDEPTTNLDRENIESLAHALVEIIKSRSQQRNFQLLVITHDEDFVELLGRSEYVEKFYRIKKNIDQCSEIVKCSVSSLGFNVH
# UniProt P60891, sequence (P60891 whole entry, looked up): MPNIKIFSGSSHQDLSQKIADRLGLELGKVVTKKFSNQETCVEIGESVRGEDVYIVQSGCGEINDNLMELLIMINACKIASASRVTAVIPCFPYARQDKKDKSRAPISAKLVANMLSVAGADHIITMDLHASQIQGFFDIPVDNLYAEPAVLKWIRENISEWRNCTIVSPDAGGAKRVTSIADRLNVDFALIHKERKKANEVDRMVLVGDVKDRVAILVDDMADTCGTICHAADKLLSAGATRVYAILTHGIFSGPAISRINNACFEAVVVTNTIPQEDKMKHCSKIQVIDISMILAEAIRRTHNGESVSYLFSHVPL
# UniProt P49720, sequence (P49720 whole entry, looked up): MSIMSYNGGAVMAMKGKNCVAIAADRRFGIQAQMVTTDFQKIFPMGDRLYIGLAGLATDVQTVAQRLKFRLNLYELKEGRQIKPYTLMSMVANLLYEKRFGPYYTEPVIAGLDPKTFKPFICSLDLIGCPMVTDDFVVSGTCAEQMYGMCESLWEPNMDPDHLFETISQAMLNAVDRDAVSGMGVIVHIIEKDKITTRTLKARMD
# UniProt Q14088, sequence (Q14088 whole entry, looked up): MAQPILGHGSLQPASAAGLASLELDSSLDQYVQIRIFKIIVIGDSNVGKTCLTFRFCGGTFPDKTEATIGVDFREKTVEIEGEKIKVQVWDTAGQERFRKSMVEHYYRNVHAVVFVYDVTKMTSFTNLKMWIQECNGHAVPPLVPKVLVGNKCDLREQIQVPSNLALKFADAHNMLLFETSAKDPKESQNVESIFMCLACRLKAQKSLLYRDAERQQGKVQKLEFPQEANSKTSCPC
# UniProt P40938, sequence (P40938 whole entry, looked up): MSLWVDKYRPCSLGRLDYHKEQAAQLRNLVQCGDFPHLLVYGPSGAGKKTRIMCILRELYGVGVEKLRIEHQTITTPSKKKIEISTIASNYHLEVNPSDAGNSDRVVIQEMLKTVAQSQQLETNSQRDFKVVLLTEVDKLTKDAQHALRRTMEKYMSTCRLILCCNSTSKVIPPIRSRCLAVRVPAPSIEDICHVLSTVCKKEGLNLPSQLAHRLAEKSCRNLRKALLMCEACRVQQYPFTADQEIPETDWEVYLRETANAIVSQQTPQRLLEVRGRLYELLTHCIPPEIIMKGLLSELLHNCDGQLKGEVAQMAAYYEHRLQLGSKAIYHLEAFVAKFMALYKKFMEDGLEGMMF
Target,probe-labelled cysteine peptide fold change (10 µM),probe-labelled cysteine peptide fold change (50 µM)
PRKDC_P78527_2342_KNILEESLCELVAK (UniProt P78527),-0.182,-0.0562
PXN_P49023_387_TWHPEHFVCTHCQEEIGSR (UniProt P49023),-0.0992,-0.106
RBM28_Q9NW13_97_NENSECPK (UniProt Q9NW13),-0.0194,0.16
PRKDC_P78527_1335_CTVVVR (UniProt P78527),0.00715,0.101
PRKCSH_P14314_39_GVSLTNHHFYDESKPFTCLDGSATIPFDQVNDDYCDCK (UniProt P14314),-0.151,-1.07
RET_P07949_987_LMLQCWK (UniProt P07949),0.0807,0.122
RFXANK_O14593_205_CVEALLAR (UniProt O14593),0.0175,-0.265
RLF_Q13129_400_TIACLLPEDLEVRR (UniProt Q13129),-0.0742,-0.58
PREX1_Q8TCU6_836_LSLCEDSPMVTLTVDNVHLEHGVVYEYVSTAGVR (UniProt Q8TCU6),-0.0714,0.185
PRPS1_P60891_41_KFSNQETCVEIGESVR (UniProt P60891),0.0818,0.329
RNF126_Q9BV68_13+16_YFCHCCSVEIVPR (UniProt Q9BV68),-0.268,-1.16
PRKCD_Q05655_261+264_CEDCGMNVHHK (UniProt Q05655),-0.702,-1.69
PRMT1_Q99873_103_DKVVLDVGSGTGILCMFAAK (UniProt Q99873),-0.168,-0.709
PXN_P49023_523_ECFTPFVNGSFFEHDGQPYCEVHYHER (UniProt P49023),0.032,0.12
RDH13_Q8NBN7_30_DYVTGGACPSK (UniProt Q8NBN7),-0.162,-0.083
PRKCB_P05771_132+135_CDTCMMNVHKR (UniProt P05771),-0.193,-0.881
PSMA7_O14818_91_ARVECQSHR (UniProt O14818),-0.0556,0.107
RANBP2_P49792_2982_VCANHVITK (UniProt P49792),0.0357,0.111
PSMB3_P49720_19_NCVAIAADRR (UniProt P49720),0.0313,0.234

Target,probe-labelled cysteine peptide fold change (10 µM),probe-labelled cysteine peptide fold change (50 µM)
RAD50_Q92878_133_CAEIDREMISSLGVSK (UniProt Q92878),-0.195,-0.429
RFC3_P40938_32_NLVQCGDFPHLLVYGPSGAGKK (UniProt P40938),-0.11,-0.186
RNF123_Q5XPI4_1277_ACINQHLMNNK (UniProt Q5XPI4),-0.0494,-0.231
RCSD1_Q6JBY9_181_RSQSDCGELGDFR (UniProt Q6JBY9),-0.852,-1.19
PRKD2_Q9BZL6_169_CDGCGLNYHK (UniProt Q9BZL6),-0.0725,0.00149
PRKDC_P78527_1742_FNNYVDCMK (UniProt P78527),0.239,-0.0715
PRPF4_O43172_441_RCVYTIPAHQNLVTGVK (UniProt O43172),-0.0522,-0.2
RARS_P54136_34_NCGCLGASPNLEQLQEENLK (UniProt P54136),-0.247,-1.27
RABEPK_Q7Z6M1_36_VGHSCSYLPPVGNAK (UniProt Q7Z6M1),-0.218,-0.0672
RHOT2_Q8IXI1_185_QLRPACAQALTR (UniProt Q8IXI1),-0.151,0.0492
RNF113A_O15541_202_WDYQPDICK<|>RNF113B_Q8IZP6_196_WDYQPDICK (UniProt Q8IZP6+O15541),-0.0623,-0.145
RARS2_Q5T160_479_LHSLEETFGCGYLNDFNTACLQEPQSVSILQHLLR (UniProt Q5T160),-0.037,0.0628
RNF114_Q9Y508_160_NFDQEGLVEHCK (UniProt Q9Y508),0.0873,0.126
RLF_Q13129_1494_VCQTADTQGHEHQTTR (UniProt Q13129),0.131,-0.309
RHOC_P08134_20_TCLLIVFSK<|>RHOA_P61586_20_TCLLIVFSK<|>RHOB_P62745_20_TCLLIVFSK (UniProt P62745+P61586+P08134),-0.323,-0.507
RAB33A_Q14088_135_MWIQECNGHAVPPLVPK (UniProt Q14088),0.0206,0.0086
PRKDC_P78527_1364_DLCNTHLMR (UniProt P78527),-0.0526,-0.0393
RGS10_O43665_66_EFSEENVLFWLACEDFK (UniProt O43665),0.332,0.101

# Reference: the supplement of paper PMC12067093, “Discovery and optimisation of a covalent ligand for TRIM25 and its application to targeted protein ubiquitination” (Chemical Science, 2025)
